Where “and” joins values, the source holds several entries; their conditions need not be identical. Identical values can stand only once. Records with an inconclusive call do not appear. A call without a number means that no potency is given here. A structure can be active in one record and inactive in another. Calls of active or inactive are those of the source. Calls come from the whole dose curve; as a rule, active = well fitted curve in the direction sought with a large enough effect in the repeat runs; inconclusive = weak or mixed curves; inactive = no such curve, though single readings can be large; an effect the other way counts as inactive or inconclusive.
Legend:
[1] = Human pregnane X receptor (PXR) small molecule agonists, qHTS cell viability counter screen (AID 1346977); note: nearly all actives have a fitted effect of over 50% in size
In short: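 Viability counter screen: CellTiter-Fluor signal in PXR-Luc HepG2 cells, 24hr compound exposure, 37C, 5% CO2.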

[2] = Caspase-3/7 induction in HepG2 cells by small molecules, qHTS assay (AID 1346978); note: nearly all actives have a fitted effect of over 15% in size
In short: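 Wild-type HepG2 cells, 2,000/well, settled 5 hr at 37 C and 5% CO2, then compound-treated for 17 hr; caspase-3/7 activity read by luminescent Caspase-Glo 3/7 after 30 min at room temperature.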

[3] = Caspase-3/7 induction in CHO-K1 cells by small molecules, qHTS cell viability counter screen (AID 1346979); note: nearly all actives have a fitted effect of over 35% in size; note: potency is the fitted concentration of half-maximal effect
In short: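 Viability readout by fluorescence (CellTiter-Fluor) on wild-type CHO-K1 cells exposed for 16hr at 37C and 5% CO2 to compounds delivered in DMSO; reagent incubated 1hr before reading.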

[4] = Caspase-3/7 induction in CHO-K1 cells by small molecules, qHTS assay (AID 1346980); note: nearly all actives have a fitted effect of over 15% in size
In short: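 Wild-type CHO-K1 cells exposed to compounds for 17hr at 37 C, 5% CO2. Caspase-3/7 activity then measured by Caspase-Glo 3/7 luminescence after 30min at room temperature.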

[5] = Caspase-3/7 induction in HepG2 cells by small molecules, qHTS cell viability counter screen (AID 1346981); note: series mostly up to about 92 µM; nearly all actives have a fitted effect of over 30% in size
In short: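 CellTiter-Fluor fluorescence measured viability in the same wells used for Caspase-Glo 3/7. HepG2 (wild type) at 2,000 cells/well were pre-incubated 5 hr, dosed, and given reagent at 16 hr, with 1 hr further at 37C.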

[6] = biological target: Nuclear receptor subfamily 1 group I member 2 (Homo sapiens) (UniProt O75469); assay: Human pregnane X receptor (PXR) small molecule agonists, qHTS assay (AID 1346982); note: nearly all actives have a fitted effect of over 35% in size; note: potency is the fitted concentration of half-maximal effect
Chain of Nuclear receptor subfamily 1 group I member 2 (Homo sapiens) (O75469 whole entry, looked up): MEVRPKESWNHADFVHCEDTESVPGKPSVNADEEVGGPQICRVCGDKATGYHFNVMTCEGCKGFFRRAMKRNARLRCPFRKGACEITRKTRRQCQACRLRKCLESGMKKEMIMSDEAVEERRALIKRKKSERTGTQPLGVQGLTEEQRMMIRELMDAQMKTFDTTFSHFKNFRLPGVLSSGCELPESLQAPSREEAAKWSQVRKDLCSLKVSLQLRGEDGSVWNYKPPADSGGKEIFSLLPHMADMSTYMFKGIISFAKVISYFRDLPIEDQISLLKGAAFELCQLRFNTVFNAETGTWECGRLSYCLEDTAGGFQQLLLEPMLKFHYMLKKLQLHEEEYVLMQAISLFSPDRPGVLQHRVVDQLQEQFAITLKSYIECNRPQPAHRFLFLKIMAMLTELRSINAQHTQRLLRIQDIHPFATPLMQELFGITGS
In short: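 Agonist mode: luminescence from ONE-Glo after 24 h compound exposure at 37C in HepG2 cells carrying hPXR-responsive CYP3A4 luciferase, plated in charcoal-stripped serum medium 5 h beforehand.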

[7] = biological target: Cytochrome P450 2C19 (Homo sapiens) (UniProt P33261); assay: Cytochrome P450 Family 2 Subfamily C Member 19 (CYP2C19) small molecule antagonists: luciferase reporter qHTS assay (AID 1671197); note: nearly all actives have a fitted effect of over 65% in size; note: potency is the fitted concentration of half-maximal effect
Chain of Cytochrome P450 2C19 (Homo sapiens) (P33261 whole entry, looked up): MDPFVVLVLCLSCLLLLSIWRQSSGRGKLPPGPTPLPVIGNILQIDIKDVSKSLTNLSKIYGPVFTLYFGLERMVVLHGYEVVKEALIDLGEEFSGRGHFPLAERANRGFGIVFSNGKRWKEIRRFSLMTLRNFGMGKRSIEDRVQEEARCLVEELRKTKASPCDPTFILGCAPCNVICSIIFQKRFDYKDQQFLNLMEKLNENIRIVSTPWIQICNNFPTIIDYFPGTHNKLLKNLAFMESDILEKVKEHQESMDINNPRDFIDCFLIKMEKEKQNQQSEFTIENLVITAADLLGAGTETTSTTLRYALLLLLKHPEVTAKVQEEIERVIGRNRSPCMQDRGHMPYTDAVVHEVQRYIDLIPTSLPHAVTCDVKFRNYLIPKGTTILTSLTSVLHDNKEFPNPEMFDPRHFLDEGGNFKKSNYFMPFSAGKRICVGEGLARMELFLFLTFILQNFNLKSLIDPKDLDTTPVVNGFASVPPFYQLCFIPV
In short: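 First, compounds are pinned into enzyme-substrate mix and held 10 min at room temperature. Second, NADPH regeneration solution is added and plates incubate 1 h at 37C. Third, detection reagent is added and luminescence read after 20 min.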

[8] = biological target: Cytochrome P450 2C9 (Homo sapiens) (UniProt P11712); assay: Cytochrome P450 Family 2 Subfamily C Member 9 (CYP2C9) small molecule antagonists: luciferase reporter qHTS assay (AID 1671198); note: nearly all actives have a fitted effect of over 50% in size; note: potency is the fitted concentration of half-maximal effect
Chain of Cytochrome P450 2C9 (Homo sapiens) (P11712 whole entry, looked up): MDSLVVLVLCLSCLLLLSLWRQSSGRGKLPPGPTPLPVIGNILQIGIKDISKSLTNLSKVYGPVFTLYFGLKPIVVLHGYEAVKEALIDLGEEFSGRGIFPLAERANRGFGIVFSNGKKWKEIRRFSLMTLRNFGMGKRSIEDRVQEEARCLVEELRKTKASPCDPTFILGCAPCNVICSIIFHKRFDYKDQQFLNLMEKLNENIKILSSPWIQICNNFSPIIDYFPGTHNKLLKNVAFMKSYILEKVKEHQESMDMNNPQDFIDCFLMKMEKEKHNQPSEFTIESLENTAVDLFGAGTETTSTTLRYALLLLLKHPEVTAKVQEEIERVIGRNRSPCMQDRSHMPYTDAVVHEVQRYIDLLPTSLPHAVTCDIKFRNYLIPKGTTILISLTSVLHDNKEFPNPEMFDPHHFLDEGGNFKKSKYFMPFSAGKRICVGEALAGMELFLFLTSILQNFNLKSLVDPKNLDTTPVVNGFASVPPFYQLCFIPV
In short: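 P450-Glo proluciferin substrate with CYP2C9 enzyme; 10 min RT preincubation, then NADPH regeneration 1 h at 37C; luciferin detection reagent 20 min RT, luminescence in relative luminescence units.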

[9] = biological target: Cytochrome P450 1A2 (Homo sapiens) (UniProt P05177); assay: Cytochrome P450 Family 1 Subfamily A Member 2 (CYP1A2) small molecule antagonists: luciferase reporter qHTS assay (AID 1671199); note: nearly all actives have a fitted effect of over 50% in size; note: potency is the fitted concentration of half-maximal effect
Chain of Cytochrome P450 1A2 (Homo sapiens) (P05177 whole entry, looked up): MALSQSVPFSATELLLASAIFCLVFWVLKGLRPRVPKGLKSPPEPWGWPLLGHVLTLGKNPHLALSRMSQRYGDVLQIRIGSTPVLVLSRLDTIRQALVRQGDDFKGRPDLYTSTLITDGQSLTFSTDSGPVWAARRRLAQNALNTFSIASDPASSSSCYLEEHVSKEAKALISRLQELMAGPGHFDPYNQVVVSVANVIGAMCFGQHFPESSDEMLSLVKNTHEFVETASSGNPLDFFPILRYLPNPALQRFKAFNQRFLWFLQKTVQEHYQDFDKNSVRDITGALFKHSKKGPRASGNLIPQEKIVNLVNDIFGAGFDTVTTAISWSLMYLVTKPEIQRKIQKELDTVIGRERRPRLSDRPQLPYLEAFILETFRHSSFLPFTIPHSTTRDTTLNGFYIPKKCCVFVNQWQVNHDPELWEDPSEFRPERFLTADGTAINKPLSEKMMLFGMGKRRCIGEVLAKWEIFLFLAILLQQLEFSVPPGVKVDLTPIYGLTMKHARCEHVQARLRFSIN
In short: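 Luminescence from luciferin formed by CYP1A2 from a proluciferin substrate, read 20 min after detection reagent. Compound was pre-incubated 10 min with enzyme-substrate, and reaction started with NADPH regeneration solution for 1 h at room temperature; furafylline control.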

[10] = biological target: Voltage-gated inwardly rectifying potassium channel KCNH2 (Homo sapiens) (UniProt Q12809); assay: Human Ether-a-go-go-Related Gene (hERG) channel small molecule antagonists: fluorescence cell-based qHTS assay (AID 1671200);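 note: hERG-expressing U2OS cells given a thallium stimulus after FluxOR II dye loading; series mostly up to about 77 µM; nearly all actives have a fitted effect of over 50% in size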
Chain of Voltage-gated inwardly rectifying potassium channel KCNH2 (Homo sapiens) (Q12809 whole entry, looked up): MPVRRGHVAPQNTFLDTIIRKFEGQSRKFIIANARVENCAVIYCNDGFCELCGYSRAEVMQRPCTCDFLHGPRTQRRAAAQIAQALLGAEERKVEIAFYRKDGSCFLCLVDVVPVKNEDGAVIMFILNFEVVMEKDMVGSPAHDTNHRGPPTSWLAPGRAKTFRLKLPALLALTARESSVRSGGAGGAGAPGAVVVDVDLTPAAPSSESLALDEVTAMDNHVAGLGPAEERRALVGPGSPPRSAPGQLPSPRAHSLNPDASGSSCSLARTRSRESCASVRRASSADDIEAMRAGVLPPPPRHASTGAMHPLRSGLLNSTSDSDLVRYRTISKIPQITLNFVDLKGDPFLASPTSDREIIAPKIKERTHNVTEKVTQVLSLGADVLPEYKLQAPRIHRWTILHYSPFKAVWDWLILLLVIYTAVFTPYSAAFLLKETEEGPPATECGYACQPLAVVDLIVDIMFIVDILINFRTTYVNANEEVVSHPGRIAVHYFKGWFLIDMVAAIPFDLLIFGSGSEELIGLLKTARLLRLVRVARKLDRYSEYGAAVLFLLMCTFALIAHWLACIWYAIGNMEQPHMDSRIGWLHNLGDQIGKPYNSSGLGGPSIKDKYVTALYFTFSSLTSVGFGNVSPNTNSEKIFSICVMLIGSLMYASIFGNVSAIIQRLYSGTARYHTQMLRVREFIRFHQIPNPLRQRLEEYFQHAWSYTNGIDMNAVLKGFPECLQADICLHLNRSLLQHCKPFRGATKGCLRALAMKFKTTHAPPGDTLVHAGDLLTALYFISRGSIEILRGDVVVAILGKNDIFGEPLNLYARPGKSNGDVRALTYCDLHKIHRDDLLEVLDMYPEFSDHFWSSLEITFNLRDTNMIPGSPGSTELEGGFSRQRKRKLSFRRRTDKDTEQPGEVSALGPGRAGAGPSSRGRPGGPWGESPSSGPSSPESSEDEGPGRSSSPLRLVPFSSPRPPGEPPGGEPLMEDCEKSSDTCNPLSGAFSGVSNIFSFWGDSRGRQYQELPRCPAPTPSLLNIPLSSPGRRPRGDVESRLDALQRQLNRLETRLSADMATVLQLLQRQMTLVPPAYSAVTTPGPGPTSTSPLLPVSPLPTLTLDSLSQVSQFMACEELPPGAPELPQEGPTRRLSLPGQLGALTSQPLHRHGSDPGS
In short: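 Thallium served as the potassium surrogate; its influx into dye-loaded U2OS cells carrying the channel was measured by fluorescence over 2 min.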

[11] = biological target: Cytochrome P450 3A4 (Homo sapiens) (UniProt P08684); assay: Cytochrome P450 Family 3 Subfamily A Member 4 (CYP3A4) small molecule antagonists: luciferase reporter qHTS assay (AID 1671201); note: nearly all actives have a fitted effect of over 50% in size; note: potency is the fitted concentration of half-maximal effect
Chain of Cytochrome P450 3A4 (Homo sapiens) (P08684 whole entry, looked up): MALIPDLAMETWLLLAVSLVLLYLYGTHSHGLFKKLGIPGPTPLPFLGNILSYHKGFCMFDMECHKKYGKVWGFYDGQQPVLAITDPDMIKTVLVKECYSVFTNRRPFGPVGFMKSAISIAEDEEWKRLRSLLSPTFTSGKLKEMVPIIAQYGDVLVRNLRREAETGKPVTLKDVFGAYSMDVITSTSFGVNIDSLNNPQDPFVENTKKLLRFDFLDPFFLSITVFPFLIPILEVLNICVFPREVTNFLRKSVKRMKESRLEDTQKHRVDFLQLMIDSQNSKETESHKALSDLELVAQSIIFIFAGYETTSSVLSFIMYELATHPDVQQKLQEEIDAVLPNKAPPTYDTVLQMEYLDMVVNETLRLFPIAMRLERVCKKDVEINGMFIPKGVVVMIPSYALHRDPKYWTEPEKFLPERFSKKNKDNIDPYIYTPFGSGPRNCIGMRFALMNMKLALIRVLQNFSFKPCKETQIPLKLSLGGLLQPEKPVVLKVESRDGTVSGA
In short: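 Relative luminescence units after 20 min with luciferin detection reagent served as read-out. Beforehand, CYP3A4 turned over a proluciferin substrate for 1 h at room temperature with NADPH regeneration, following 10 min compound preincubation.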

[12] = biological target: Cytochrome P450 2D6 (Homo sapiens) (UniProt P10635); assay: Cytochrome P450 Family 2 Subfamily D Member 6 (CYP2D6) small molecule antagonists: luciferase reporter qHTS assay (AID 1671196); note: nearly all actives have a fitted effect of over 50% in size; note: potency is the fitted concentration of half-maximal effect
Chain of Cytochrome P450 2D6 (Homo sapiens) (P10635 whole entry, looked up): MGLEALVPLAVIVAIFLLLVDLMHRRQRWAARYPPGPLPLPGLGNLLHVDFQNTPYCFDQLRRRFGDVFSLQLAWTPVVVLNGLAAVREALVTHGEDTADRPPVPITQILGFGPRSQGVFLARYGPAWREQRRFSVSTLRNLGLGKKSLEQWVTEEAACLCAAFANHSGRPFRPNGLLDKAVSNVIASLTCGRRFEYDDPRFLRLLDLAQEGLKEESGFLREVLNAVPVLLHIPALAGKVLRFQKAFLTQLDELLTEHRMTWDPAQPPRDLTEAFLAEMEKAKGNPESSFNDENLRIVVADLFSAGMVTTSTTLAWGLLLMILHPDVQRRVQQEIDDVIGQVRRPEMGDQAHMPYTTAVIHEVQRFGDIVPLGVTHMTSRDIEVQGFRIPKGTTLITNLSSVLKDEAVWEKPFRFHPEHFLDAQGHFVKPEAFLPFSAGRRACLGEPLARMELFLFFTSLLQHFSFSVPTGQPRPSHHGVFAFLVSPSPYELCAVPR
In short: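 CYP2D6 activity was followed as luminescence from its luciferin product after a 1 h NADPH-driven reaction at room temperature. Enzyme-substrate mix and compound were pre-incubated for 10 min, and the signal was read 20 min after adding detection reagent.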

[13] = biological target: Nuclear receptor subfamily 1 group I member 2 (Rattus norvegicus) (UniProt Q9R1A7); assay: Rat pregnane X receptor (rPXR) activation by small molecules, qHTS assay (AID 1346983); settings: rPXR luciferase reporter cells, One-Glo luminescence, 24 h; stronger effect = higher value; note: nearly all actives have a fitted effect of over 20% in size
Chain of Nuclear receptor subfamily 1 group I member 2 (Rattus norvegicus) (Q9R1A7 whole entry, looked up): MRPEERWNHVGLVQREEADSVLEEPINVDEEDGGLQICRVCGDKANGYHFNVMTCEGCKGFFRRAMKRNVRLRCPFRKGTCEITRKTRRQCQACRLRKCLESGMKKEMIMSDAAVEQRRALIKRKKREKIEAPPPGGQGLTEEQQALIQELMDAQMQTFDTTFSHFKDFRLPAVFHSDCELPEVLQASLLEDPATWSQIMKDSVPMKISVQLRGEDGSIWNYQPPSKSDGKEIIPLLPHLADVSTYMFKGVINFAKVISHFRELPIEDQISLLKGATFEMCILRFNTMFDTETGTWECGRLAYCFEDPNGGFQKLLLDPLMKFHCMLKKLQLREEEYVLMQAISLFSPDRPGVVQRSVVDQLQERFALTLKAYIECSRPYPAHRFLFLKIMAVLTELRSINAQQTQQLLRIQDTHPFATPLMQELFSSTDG
In short: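 Cell-based rPXR activation assay: rPXR cells, 2,000 per well, rested 5hr at 37 C, then exposed to compounds in DMSO for 24 hr at 37 C. Luciferase activity read by One-Glo luminescence after 30 min at room temperature.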

SMILES | Potency [1] | Potency [2] | Potency [3] | outcome [4] | Potency [5] | Potency [6] | Potency [7] | Potency [8] | Potency [9] | Potency [10] | Potency [11] | Potency [12] | max activation [13]
NCCN1CCNCC1 | inactive | inactive | inactive | inactive | inactive | inactive | inactive | inactive | inactive | inactive | inactive | – | –
COc1ccc([N+](=O)[O-])cc1N | inactive | inactive | inactive | inactive | – | – | 35.7 µM (active) and 79.6 µM (active) | 40.1 µM (active) and 63.3 µM (active) | 22.5 µM (active) and 31.7 µM (active) | inactive | 35.7 µM (active) and 35.6 µM (active) | inactive | –
CCCCCCCCCCN | inactive | inactive | inactive | inactive | inactive | inactive | 7.14 µM (active) and 5.64 µM (active) | – | 31.9 µM (active) and 31.7 µM (active) | inactive | inactive | 35.8 µM (active) and 12.6 µM (active) | –
COc1cc(OC)c(C(=O)CCCN2CCCC2)c(OC)c1 | inactive | inactive | inactive | inactive | inactive | – | inactive | – | inactive | inactive | – | – | -3.14% (inactive)
CCNc1cccc(C)c1 | inactive | inactive | inactive | inactive | inactive | inactive | 30.5 µM (active) and inactive | – | – | inactive | inactive | inactive | –
CCOCCOCCOCCO | inactive | inactive | inactive | inactive | inactive | inactive | 82.4 µM (active) and inactive | – | – | inactive | inactive | inactive | –
NC(=S)NNC(N)=S | inactive | inactive | inactive | inactive | – | inactive | 34.7 µM (active) and inactive | 35.6 µM (active) | – | inactive | inactive | inactive | –
CN1C(=O)CC[C@H]1c1cccnc1 | inactive | inactive | inactive | inactive | inactive | – | inactive | inactive | – | inactive | – | – | -3.2% (inactive)
CC(C)OC(=O)COc1ccc(Cl)cc1Cl | inactive | inactive | inactive | inactive | inactive | inactive | 11.1 µM (active) and 50.2 µM (active) | 35 µM (active) and 35.6 µM (active) | 6.23 µM (active) and 63.3 µM (active) | inactive | inactive | – | –
CCCCCCC=O | inactive | inactive | inactive | inactive | inactive | inactive | 40.8 µM (active) and 39.9 µM (active) | – | inactive | inactive | inactive | inactive and 17.8 µM (active) | –
CC(C)(C#N)c1cc(Cn2cncn2)cc(C(C)(C)C#N)c1 | inactive | inactive | inactive | inactive | inactive | – | 21.8 µM (active) and 15.5 µM (active) | 9.75 µM (active) and 8.71 µM (active) | – | inactive | – | inactive | 0.273% (inactive)
COc1ccc(OC)cc1 | inactive | inactive | inactive | inactive | inactive | inactive | 40.7 µM (active) and inactive | inactive | – | inactive | inactive | inactive | –
CCNc1ccccc1 | inactive | inactive | inactive | inactive | inactive | inactive | 25.6 µM (active) | – | – | inactive | inactive | inactive | –
COc1ccccc1OCC(O)CO (centres undefined) | inactive | inactive | inactive | inactive | inactive | – | – | – | – | inactive | – | – | –
O=S(=O)(O)c1ccccc1 | inactive | inactive | inactive | inactive | inactive | – | – | – | – | inactive | – | – | –
O=C(O)/C=C/C(=O)O | inactive | inactive | inactive | inactive | inactive | – | inactive | inactive | – | inactive | inactive | 37.6 µM (active) and inactive | –
CC(C)c1cccc(C(C)C)c1 | inactive | inactive | inactive | inactive | inactive | inactive | – | inactive | inactive | inactive | inactive | inactive | –
Nc1ccc(Cl)c(N)c1 | inactive | inactive | inactive | inactive | inactive | 61.3 µM (active) | 11.3 µM (active) and 20 µM (active) | – | 40 µM (active) and 35.6 µM (active) | inactive | 11.3 µM (active) and 31.7 µM (active) | inactive | –
Nc1nc(N)nc(-c2ccccc2)n1 | inactive | inactive | inactive | inactive | inactive | – | inactive | inactive | 31.4 µM (active) and 35.6 µM (active) | inactive | inactive | inactive | –
COC(=O)CCCC(=O)OC | inactive | inactive | 54 µM (active) and inactive | inactive | inactive | inactive | inactive | inactive | – | inactive | inactive | inactive | –
C[C@]12CCC(=O)C=C1CC[C@@H]1[C@@H]2[C@@H](O)C[C@@]2(C)[C@H]1CC[C@]2(O)C(=O)CO | inactive | inactive | inactive | inactive | inactive | – | inactive | inactive | – | inactive | – | inactive | 9.15% (inactive)

Source: PubChem BioAssay (Tox21)
